Screening results deposited in PubChem by National Center for Advancing Translational Sciences (NCATS).
CHX counter: Cycloheximide Counterscreen for Small Molecule Inhibitors of Shiga Toxin | cell reporter, cycloheximide protein synthesis inhibition counterscreen | 12% of 300,000 active | max response, %; in the data active means max response mostly above about 13%, no sharp cut-off; inactive means mostly below about 14%; further: read at 38.3 µM for the half of the compounds with a filed dose
Shiga inhibitor: A qHTS for Small Molecule Inhibitors of Shiga Toxin. Vero cells, Shiga toxin protein synthesis inhibition reporter. inhibition, % at 38.7 µM. 9.2% of 290,000 active; in the data active means inhibition mostly above about 28%, no sharp cut-off; inactive means mostly below about 43%
LmPK inh: qHTS Assay for Inhibitors of Leishmania Mexicana Pyruvate Kinase (LmPK); Q27686; Potency, µM (titrated, usually from 57.5 µM), usual class: inhibitors; purified LmPK, Kinase-Glo ATP luminescence, 1 h; 0.37% of 290,000 active
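Screened at intermediate enzyme activity to detect both inhibitors and activators: LmPK at 0.1 nM, with a 0.5 nM enzyme column as activation reference. PEP 0.5 mM, ADP 0.1 mM; ATP detected by luminescence after 1 h.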
RE007 growth inh: qHTS Assay for Inhibitors of the HIV-1 protein Vpr. S. pombe RE007 Vpr strain, BacTiter-Glo ATP luminescence, 24 h. Potency, µM (top dose mostly 92.2 µM), actives largely listed as inhibitors. 0.21% of 360,000 active. AID 651644, 2012; active means well fitted falling curve with a large enough effect; inconclusive means small, poorly fitted or top-dose-only effect; inactive means no such curve, though single readings can be large or run the other way; further: nearly all actives have a fitted effect of over 50% in size
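Fission yeast RE007 carrying one integrated HIV-1 vpr copy, seeded at OD 0.01 in PMG+AL medium with 23 nL pinned compound. Grown 24 h at 30 degrees; viability read by BacTiter-Glo luminescence after 5 min.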
FBPA Giardia inh: qHTS Assay for Inhibitors of Fructose-1,6-bisphosphate Aldolase from Giardia Lamblia; AID 2451, 2010; Potency, µM (titrated, usually from 59.6 µM), hits mostly inhibitors; A8B2U2; purified Giardia FBPA; 0.71% of 290,000 active; further: nearly all actives have a fitted effect of over 55% in size
Target sequence (A8B2U2 whole entry, looked up): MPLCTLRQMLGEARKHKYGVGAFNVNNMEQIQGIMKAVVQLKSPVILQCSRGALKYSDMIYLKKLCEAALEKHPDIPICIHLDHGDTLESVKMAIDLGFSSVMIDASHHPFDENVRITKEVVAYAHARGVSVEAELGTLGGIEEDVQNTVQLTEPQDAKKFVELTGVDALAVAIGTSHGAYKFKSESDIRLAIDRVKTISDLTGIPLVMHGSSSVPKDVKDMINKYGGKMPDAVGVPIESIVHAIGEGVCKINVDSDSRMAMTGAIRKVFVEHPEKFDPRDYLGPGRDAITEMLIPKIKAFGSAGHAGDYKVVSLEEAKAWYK
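40 nM FBPA preincubated 10 min at RT with compound (up to 57.5 uM final), then substrate plus GAPDH/TPI/NAD/arsenate coupling and diaphorase/resazurin added. Fluorescence read after 20 min at RT, 525/598 nm.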
TbPYK inhibitor: qHTS of Trypanosoma Brucei Inhibitors. 0.12% of 410,000 active. TbPYK enzyme, Kinase-Glo Plus ATP luminescence, 45 min. Potency, µM (doses to about 76.8 µM), actives largely listed as inhibitors. AID 624173, 2012; further: nearly all actives have a fitted effect of over 50% in size
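Luminescent Kinase-Glo Plus end-point after 45 min room-temperature reaction of T. brucei pyruvate kinase started with 130 uM ADP (final). Buffer TEA 50 mM pH 7.2 with KCl, MgCl2, BSA, Tween-20; titration-based qHTS with fitted concentration-effect curves.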
Large screens that a line does not name were inactive. Shown is part of a subset that was picked to be rich in hits. Unless noted, the call rests on the fitted dose curve; in most records, active means well fitted curve in the direction sought with a large enough effect; inconclusive means small, poorly fitted or top-dose-only effect, or another doubt; inactive means no such curve, though single readings can be large; an effect the other way counts as inactive or inconclusive.

CC1CCN(C(=O)CSCc2ccc(Cl)cc2)CC1	CHX counter 35
CC1Cc2ccccc2N1C(=O)CCN1C(=O)C2C3C=CC(C3)C2C1=O (configuration not stated)	none
CS(=O)(=O)NCc1csc(-c2ccccc2)n1	none
CN(C)Cc1ccccc1-c1cc(NC2CC2)ncn1	none (no result: CHX counter, Shiga inhibitor, LmPK inh, RE007 growth inh, TbPYK inhibitor)
Cc1ccc(S(=O)(=O)Nc2ccc3c(c2)c(C(=O)OC(C)C)c(C)n3S(=O)(=O)c2ccc(C)cc2)cc1	none (no result: CHX counter, Shiga inhibitor, LmPK inh, RE007 growth inh, FBPA Giardia inh)
COc1ccc(-n2c(=O)c(-c3cc(F)cc(F)c3)nc3cncnc32)cc1	none (no result: CHX counter, Shiga inhibitor, LmPK inh, RE007 growth inh, TbPYK inhibitor)
Cc1cccc(NC(=O)c2cc(Cl)sc2Cl)c1C	none
Cn1c(CNc2ccc(Br)cc2)nc2ccccc21	CHX counter 40, Shiga inhibitor 114, RE007 growth inh inconclusive
CC(C)(C)c1ccc(C(=O)NCCOc2ccccc2F)cc1	Shiga inhibitor 34
COCCNC(=O)C(=O)N/N=C(\C)CC(=O)Nc1cccc(C(F)(F)F)c1	none
CC(c1ccccc1)n1c(-c2ccccc2F)n[nH]c1=S (configuration not stated)	LmPK inh inconclusive, TbPYK inhibitor inconclusive
O=c1cc(-c2ccccc2F)oc2ccccc12	CHX counter 28, Shiga inhibitor 59, RE007 growth inh 63µM
COc1c(C)cc(S(=O)(=O)NCc2ccco2)c(C)c1C	CHX counter 15
Cc1ccc(-n2nnc(-c3cccnc3Cl)n2)cc1	CHX counter 47.2, Shiga inhibitor 87.2
CC1CCc2nc(NC(=O)Cc3cccs3)sc2C1 (configuration not stated)	CHX counter 48, Shiga inhibitor 94
CCC(CC)c1nn2c(=O)cc(COc3ccc(NC(=O)c4cccc(C)c4)cc3)nc2s1	none (no result: CHX counter, Shiga inhibitor, LmPK inh, RE007 growth inh, FBPA Giardia inh)
CC1CCc2c(nc3sc4c(c3c2N)CCCC4)C1 (configuration not stated)	CHX counter 37.4, Shiga inhibitor active
Cc1cccc(-c2nnc(SCc3cc(=O)[nH]c4ccccc34)n2C)c1	none
COc1cc(Cl)c(C)cc1NC(=O)CCc1c(C)nc2cc(-c3cccc(F)c3)nn2c1C	none (no result: CHX counter, Shiga inhibitor, LmPK inh, RE007 growth inh, FBPA Giardia inh)
O=C(Nc1ccccc1F)c1cc(Cl)sc1Cl	CHX counter 31.2, Shiga inhibitor 71.8
CCCn1c(NCc2cccc(OC)c2O)nc2ccccc21	CHX counter 28, Shiga inhibitor 39
CCN(C(=O)c1ccco1)c1nnc(-c2cccnc2)s1	CHX counter 34, Shiga inhibitor 75
Cc1cc2c(cc1S(=O)(=O)Nc1cccc(Cl)c1C)OCCN2C	none (no result: CHX counter, Shiga inhibitor, LmPK inh, RE007 growth inh, FBPA Giardia inh)
c1ccc2c(-c3cnn4cc(-c5ccc(N6CCNCC6)cc5)cnc34)ccnc2c1	none (no result: CHX counter, Shiga inhibitor, LmPK inh, RE007 growth inh, FBPA Giardia inh)
Cn1c(=O)c2ncn(CC(=O)Nc3ccc(N4CCOCC4)cc3)c2n(C)c1=O	none
CCCCn1c(SCc2nnc(-c3ccccc3)o2)nc2c1c(=O)n(C)c(=O)n2C	CHX counter 23.6
O=C(NC1CC1)c1cccc(Nc2ccc(-c3ccc4c(c3)OCCO4)nn2)c1	CHX counter 30.9, Shiga inhibitor 55.3
CCOc1ccc(Nc2nc3ccccc3n3c(CC)nnc23)cc1	none (no result: CHX counter, Shiga inhibitor, LmPK inh, RE007 growth inh, FBPA Giardia inh)
N#C/C(=C\c1ccc(OCc2ccc(Cl)cc2)cc1)C(=O)Nc1cccc(C(=O)O)c1	CHX counter 18, Shiga inhibitor 34
Nc1nnn(-c2ccccc2)c1-c1ccccc1	none (no result: CHX counter, Shiga inhibitor, LmPK inh, FBPA Giardia inh)
CCOc1ccc(Nc2oc(/C=C/c3cccc(OC)c3)nc2C#N)cc1	none (no result: CHX counter, Shiga inhibitor, LmPK inh, RE007 growth inh, FBPA Giardia inh)
CCn1c(O)c(/C=C2\C=Nc3ccccc32)sc1=Nc1ccc(C)cc1	none
CC1(c2nnc(-c3ccc(F)cc3)o2)CC(c2ccc(Cl)cc2)=NO1 (configuration not stated)	none
COc1ccc(C(=O)N/N=C/c2cccnc2)cc1	CHX counter 29, Shiga inhibitor 54
CC1=CC(=C2C(=O)c3ccccc3C2=O)C=C(C)O1	CHX counter 11.3
C/C(=C\C(=O)c1ccc(Br)cc1)Nc1ccc(Cl)cc1	Shiga inhibitor 36
Cc1ccccc1CN1CCc2cc([N+](=O)[O-])ccc21	none
O=C1CSc2ccc(S(=O)(=O)CCC(=O)NC3CCCCC3)cc2N1	none (no result: FBPA Giardia inh)
Cc1ccn2cc(C(=O)N3CCCC(Nc4ccc(F)cc4)C3)nc2c1 (configuration not stated)	none
Cc1sc2nc(-c3cccs3)oc(=O)c2c1C	CHX counter 42.9, Shiga inhibitor 136.5
Cc1nc(Nc2ccccc2)c2oc3ccc(Cl)cc3c2n1	CHX counter 18, Shiga inhibitor 43
COCC(=O)N1CCC(Oc2ccc(C(=O)NCCc3ncccc3C)cc2)CC1	none
Cc1cc(-c2nnc(CCC(=O)NC(C)(C)C34CC5CC(CC(C5)C3)C4)o2)no1	none (no result: CHX counter, Shiga inhibitor, LmPK inh, FBPA Giardia inh)
S=C(NN=C1C2CC3CC(C2)CC1C3)Nc1ccccc1	CHX counter 53, Shiga inhibitor 146, FBPA Giardia inh inconclusive
CCNC(=O)OCc1cn(-c2ccccc2)nn1	none
CCOC(=O)c1c(NC(=O)C2CCCCC2C(=O)O)sc2c1CCCCC2 (configuration not stated)	none
O=C(Cc1ccccc1)Nc1ccc(Br)c(Cl)c1	CHX counter 21, Shiga inhibitor 25
Cc1occc1C(=O)Nc1sc2c(c1C(N)=O)CCC(C(C)(C)C)C2 (configuration not stated)	none
CCOC(=O)N1CCN(C(=O)c2nc3ccccc3s2)CC1	CHX counter 34, Shiga inhibitor 73
CCCCOc1ccc(C(=S)N2CCC(C(N)=O)CC2)cc1	CHX counter 38, Shiga inhibitor 105
Cc1cc(OCCCn2c(CCNC(=O)C3CCCCC3)nc3ccccc32)ccc1Cl	none (no result: LmPK inh, RE007 growth inh, FBPA Giardia inh)
CC(CNC(=O)c1cnn(-c2ccc(F)cc2)c1-n1cccc1)c1ccccc1 (configuration not stated)	none (no result: CHX counter, Shiga inhibitor, LmPK inh, RE007 growth inh, FBPA Giardia inh)
CCN1CCN(C(=O)c2cc3c(s2)-c2c(C)cccc2OC3)CC1	CHX counter 29.1, Shiga inhibitor 33.7
O=C(CSc1ncccn1)N1CCC(Cc2ccccc2)CC1	none
Fc1ccc(CSc2nc3ccccc3[nH]2)c2ccccc12	RE007 growth inh 13µM
CCN(C(=O)Cc1ccccc1OC)c1nnc(-c2ccncc2)s1	none
